# Biological target: GPR137
# Test: pooled miR-30 sensor sort-seq; sequence = guide strand
# Settings: shRNA
# Note: reference of the scale not given here.
row,Sequence,sensor-assay potency score (higher = more potent)
1,TAATCGAAGGTGTCCAGCCGGC,-0.771
2,ATGACGAACAGGGAGTCGCTCA,-1.35
3,TCCAGGTAGATGCTAGTGGAGG,-2.54
4,TCATTCACCAGGTCCGCCTGGT,0.279
5,TGGTCAGACACATTGTACCAGC,-1.27
6,AGTGCTGTCAGGTTGTAGCAGG,-1.93
7,TAGCTGAGACGCTTGTGCCCAT,-0.72
8,TTGGCCTCCAGGTAGATGCTAG,-0.691
9,TCAGACACATTGTACCAGCCGT,-0.426

# Biological target: GPR172A
# Test: as above
# Settings: shRNA
row,Sequence,sensor-assay potency score (higher = more potent)
1,TGGAACACGTGATAGATGCTGG,-0.57
2,TTAGGGTCTGGACCAGGGGTGG,-1.64
3,TTGGTGGCTCTTGCAGTGGTGA,-1.5
4,TTCTGCTGTGGAACACGTGATA,-0.914
5,TGACATTCGAGGCACAGCATGC,-1.17
6,TCACGTAGGAGAACACGCCAAG,-1.31
7,TGATAGAAGCTGATAGGCCTTA,-0.123
8,AAAACGCTCAAGGAAGTCGAGC,-1.04
9,AAGAATGACCGTAAGAAGCGAG,-0.349
10,TTCACGTAGGAGAACACGCCAA,-0.595
11,TTGGTCAGCGCGTTGGTGGCGG,-0.894
12,TGACCCAGGAAGAATGACCGTA,-0.348

# Biological target: GPR173
# Test: as above
# Settings: shRNA
row,Sequence,sensor-assay potency score (higher = more potent)
1,AAGGCCACAATCTTGCAGCTGA,0.463
2,TTTCACAAACACTCGCCAGTAG,-0.0654
3,TAAACTTGTAGGTGCCCACGTC,0.745
4,TCACGCACATAATCAGTCCTAG,-0.629
5,AATCAGTCCTAGCAGTACCAGC,-1.44
6,ATAAAGGCCACAATCTTGCAGC,-0.595
7,TGAAGGTCCATGAAGAGCCGTG,-0.497
8,TTCACCCTTGACCTCGTCCATG,-1.32
9,TACTCGAAGAGGAGCAGCTTGC,-1.59
10,TTGCCGTAGACAGCATGGGTAG,-1.57
11,TGCACTGGCTTCATCTTGCGGT,-0.396
12,TAGCGGGTGACGCTGATGCAGA,-1.36

# Biological target: GPR176
# Test: as above
# Settings: shRNA
row,Sequence,sensor-assay potency score (higher = more potent)
1,TATGATGACCTTCTTCTTCTGG,0.194
2,TTGCTGTTTCGGGTCTCTGAGA,-1.55
3,TAACACCATGAAGTTTCCGAGC,-1.48
4,TTGAACACGGTTGTGCGGCAAG,-0.817
5,AAAAATTTGACGACCTTGCAGA,-0.383
6,TTTATTGTTTCTGCTCATCTTC,-0.299
7,TTGGTTACTGCAAACACAGGGA,0.111

# From the OligoGym collection
